This excerpt belongs to a sample that is enriched for the strongest signals.
Legend:
Test in all cases: glycan array binding signal (z-score within array); higher = stronger binding
Settings in all cases: glycan notation: IUPAC condensed, linker removed
[1] = target: Fuc(a1-2)Gal(b1-3)GalNAc(a1-3)[Fuc(a1-2)]Gal(b1-4)Glc
Procedure, shortened: (§1)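 Glycan array data were curated from 3228 arrays in the Consortium for Functional Glycomics database and kept only where the protein sequence was available. Glycan names were converted to IUPAC-condensed notation, and columns mapping to the same glycan were averaged. The binding signal is a within-array Z-score, averaged across arrays of the same protein sequence at different concentrations or buffers and across linkers. Negative Z-scores can be read as non-binding.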

[2] = target: Fuc(a1-2)Gal(b1-3)GlcNAc(b1-2)Man(a1-3)[Fuc(a1-2)Gal(b1-3)GlcNAc(b1-2)Man(a1-6)]Man(b1-4)GlcNAc(b1-4)[Fuc(a1-6)]GlcNAc
Procedure, shortened: as §1

[3] = target: Fuc(a1-2)Gal(b1-4)GlcNAc(b1-3)Gal(b1-4)GlcNAc
Procedure, shortened: as §1

[4] = target: Fuc(a1-2)Gal(b1-4)GlcNAc(b1-3)Gal(b1-4)GlcNAc(b1-2)Man(a1-3)[Fuc(a1-2)Gal(b1-4)GlcNAc(b1-3)Gal(b1-4)GlcNAc(b1-2)Man(a1-6)]Man(b1-4)GlcNAc(b1-4)GlcNAc
Procedure, shortened: as §1

[5] = target: Fuc(a1-2)Gal(b1-4)GlcNAc(b1-3)GalNAc
Procedure, shortened: as §1

[6] = target: Fuc(a1-2)Gal(b1-4)GlcNAc(b1-6)GalNAc
Procedure, shortened: as §1

[7] = target: Fuc(a1-2)Gal(b1-4)GlcNAc6S
Procedure, shortened: as §1

[8] = target: Fuc(a1-2)[GalNAc(a1-3)]Gal(b1-3)GalNAc(a1-3)[Fuc(a1-2)]Gal(b1-4)GlcNAc
Procedure, shortened: as §1

[9] = target: Fuc(a1-2)[GalNAc(a1-3)]Gal(b1-4)GlcNAc(b1-2)Man(a1-3)[Fuc(a1-2)[GalNAc(a1-3)]Gal(b1-4)GlcNAc(b1-2)Man(a1-6)]Man(b1-4)GlcNAc(b1-4)[Fuc(a1-6)]GlcNAc
Procedure, shortened: as §1

[10] = target: Fuc(a1-2)[GalNAc(a1-3)]Gal(b1-4)[Fuc(a1-3)]GlcNAc(b1-3)GalNAc
Procedure, shortened: as §1

[11] = target: Fuc(a1-3)[Gal(b1-4)]GlcNAc(b1-2)Man(a1-3)[Fuc(a1-3)[Gal(b1-4)]GlcNAc(b1-2)Man(a1-6)]Man(b1-4)GlcNAc(b1-4)[Fuc(a1-6)]GlcNAc
Procedure, shortened: as §1

[12] = target: Fuc(a1-3)[Gal(b1-4)]GlcNAc(b1-3)Gal(b1-3)[Fuc(a1-4)]GlcNAc
Procedure, shortened: as §1

Fuc(b1-3)GlcNAc = target: Fuc(b1-3)GlcNAc
Procedure, shortened: as §1

Gal(a1-4)Gal(b1-4)Glc = target: Gal(a1-4)Gal(b1-4)Glc
Procedure, shortened: as §1

Gal(b1-3)Gal = target: Gal(b1-3)Gal
Procedure, shortened: as §1

Gal(b1-3)Gal(b1-4)GlcNAc = target: Gal(b1-3)Gal(b1-4)GlcNAc
Procedure, shortened: as §1

[13] = target: Gal(b1-3)GalNAc(a1-3)[Fuc(a1-2)]Gal(b1-4)Glc
Procedure, shortened: as §1

Gal(b1-3)GalNAc(b1-3)Gal = target: Gal(b1-3)GalNAc(b1-3)Gal
Procedure, shortened: as §1

[14] = target: Gal(b1-3)GalNAc(b1-4)Gal(b1-4)Glc
Procedure, shortened: as §1

[15] = target: Gal(b1-3)GlcNAc(b1-2)Man(a1-3)[Gal(b1-3)GlcNAc(b1-2)Man(a1-6)]Man(b1-4)GlcNAc(b1-4)GlcNAc
Procedure, shortened: as §1

[16] = target: Gal(b1-3)GlcNAc(b1-3)Gal(b1-4)[Fuc(a1-3)]GlcNAc
Procedure, shortened: as §1

[17] = target: Gal(b1-3)[Fuc(a1-4)]GlcNAc(b1-2)Man(a1-3)[Gal(b1-3)[Fuc(a1-4)]GlcNAc(b1-2)Man(a1-6)]Man(b1-4)GlcNAc(b1-4)[Fuc(a1-6)]GlcNAc
Procedure, shortened: as §1

[18] = target: Gal(b1-3)[Neu5Ac(a2-6)]GalNAc
Procedure, shortened: as §1

[19] = target: Gal(b1-4)GlcNAc(b1-3)Gal(b1-4)GlcNAc(b1-2)Man(a1-3)[Gal(b1-4)GlcNAc(b1-3)Gal(b1-4)GlcNAc(b1-2)Man(a1-6)]Man(b1-4)GlcNAc(b1-4)GlcNAc
Procedure, shortened: as §1

[20] = target: Gal(b1-4)GlcNAc(b1-3)Gal(b1-4)GlcNAc(b1-3)Gal(b1-4)GlcNAc(b1-3)Gal(b1-4)GlcNAc(b1-2)[Gal(b1-4)GlcNAc(b1-3)Gal(b1-4)GlcNAc(b1-3)Gal(b1-4)GlcNAc(b1-3)Gal(b1-4)GlcNAc(b1-6)]Man(a1-6)[Gal(b1-4)GlcNAc(b1-3)Gal(b1-4)GlcNAc(b1-3)Gal(b1-4)GlcNAc(b1-3)Gal(b1-4)GlcNAc(b1-2)Man(a1-3)]Man(b1-4)GlcNAc(b1-4)[Fuc(a1-6)]GlcNAc
Procedure, shortened: as §1

[21] = target: Gal(b1-4)GlcNAc(b1-3)Gal(b1-4)GlcNAc(b1-3)GalNAc
Procedure, shortened: as §1

[22] = target: Gal(b1-4)GlcNAc(b1-3)Gal(b1-4)[Fuc(a1-3)]GlcNAc(b1-3)Gal(b1-4)[Fuc(a1-3)]GlcNAc
Procedure, shortened: as §1

[23] = target: Gal(b1-4)GlcNAc(b1-3)[Gal(b1-4)GlcNAc(b1-6)]Gal(b1-4)GlcNAc
Procedure, shortened: as §1

[24] = target: Gal3S(b1-4)[Fuc(a1-3)]GlcNAc
Procedure, shortened: as §1

GlcA(b1-3)GlcNAc = target: GlcA(b1-3)GlcNAc
Procedure, shortened: as §1

B1: CFEM-CGl (Candida glabrata), Q6FRS0 (protein)
chain: VLATPPACLLACVAQVSKQSSQCHTLNQVGCFCENENTAIKNCLDSICPNGNSDAAYTAFKNSCGDVGKAVASV
- glycan array binding signal (z-score) [1]: -0.334
- glycan array binding signal (z-score) [2]: -0.163
- glycan array binding signal (z-score) [3]: -0.233
- glycan array binding signal (z-score) [4]: -0.168
- glycan array binding signal (z-score) [5]: 8.8
- glycan array binding signal (z-score) [6]: 0.206
- glycan array binding signal (z-score) [7]: -0.397
- glycan array binding signal (z-score) [8]: -0.609
- glycan array binding signal (z-score) [9]: -0.183
- glycan array binding signal (z-score) [10]: 4.55
- glycan array binding signal (z-score) [11]: -0.347
- glycan array binding signal (z-score) [12]: -0.484
- glycan array binding signal (z-score) (Fuc(b1-3)GlcNAc): -0.346
- glycan array binding signal (z-score) (Gal(a1-4)Gal(b1-4)Glc): -0.153
- glycan array binding signal (z-score) (Gal(b1-3)Gal): 3.15
- glycan array binding signal (z-score) (Gal(b1-3)Gal(b1-4)GlcNAc): 2.81
- glycan array binding signal (z-score) [13]: 0.176
- glycan array binding signal (z-score) (Gal(b1-3)GalNAc(b1-3)Gal): 6.73
- glycan array binding signal (z-score) [14]: 9.88
- glycan array binding signal (z-score) [15]: -0.248
- glycan array binding signal (z-score) [16]: -0.497
- glycan array binding signal (z-score) [17]: -0.165
- glycan array binding signal (z-score) [18]: 2.93
- glycan array binding signal (z-score) [19]: 4.99
- glycan array binding signal (z-score) [20]: 0.09
- glycan array binding signal (z-score) [21]: 0.84
- glycan array binding signal (z-score) [22]: -0.249
- glycan array binding signal (z-score) [23]: -0.249
- glycan array binding signal (z-score) [24]: -0.353
- glycan array binding signal (z-score) (GlcA(b1-3)GlcNAc): -0.457

Reference: the supplement of paper PMC8728848
